Measurements taken from PubChem BioAssay (NCI).
Compounds without any hit were thinned out: in the full panel of roughly 83,000, 20% have a hit.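 Step 1: grow cells in 96-well plates. Step 2: add test compound at a single concentration. Step 3: incubate 48 h. Step 4: record percent growth.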 The source made the active and inactive calls. How the source made its calls: active means growth percent below 10; inactive means the rest.

How the values were obtained:
Assay in all cases: NCI-60 one-dose screen, 48 h (100 = growth as untreated, 0 = no growth, -100 = all killed)
Conditions in all cases: 10 µM unless noted
NCI-H23 lung = system: NCI-H23 lung
NCI-H226 lung = system: NCI-H226 lung
NCI-H322M lung = system: NCI-H322M lung
HOP-62 NSCLC = system: HOP-62 NSCLC
NCI-H460 lung = system: NCI-H460 lung
HOP-92 NSCLC = system: HOP-92 NSCLC
NCI-H522 lung = system: NCI-H522 lung
786-0 renal = system: 786-0 renal
COLO 205 colon = system: COLO 205 colon
A549/ATCC NSCLC = system: A549/ATCC NSCLC

Measured: growth

O=C1NCC(c2cc3ccccc3[nH]c2=O)Nc2ccccc21 (centres undefined)
inactive: NCI-H23 lung 97.4% | NCI-H226 lung 98.4% | NCI-H322M lung 100% | HOP-62 NSCLC 90.6% | NCI-H460 lung 105% | HOP-92 NSCLC 104% | NCI-H522 lung 88.6% | 786-0 renal 100% | COLO 205 colon 107%

Cc1sc2nc(CSc3nnc(-c4ccco4)o3)[nH]c(=O)c2c1C
inactive: NCI-H23 lung 121% | NCI-H226 lung 102% | NCI-H322M lung 131% | HOP-62 NSCLC 115% | NCI-H460 lung 108% | HOP-92 NSCLC 106% | NCI-H522 lung 104% | 786-0 renal 111% | COLO 205 colon 109%

NCCSC(c1ccccc1)(c1ccccc1)c1ccccc1
active: NCI-H460 lung 7.06% | HOP-92 NSCLC -2.14% | NCI-H522 lung -20.7% | COLO 205 colon -42.8%
inactive: NCI-H23 lung 25.1% | NCI-H226 lung 68.6% | NCI-H322M lung 29.5% | HOP-62 NSCLC 40.8% | 786-0 renal 37.9%

CCCCCCCCCCn1cc[n+](C)c1
active: NCI-H522 lung -19.9% | COLO 205 colon 8.8%
inactive: NCI-H23 lung 28.8% | NCI-H226 lung 30.4% | NCI-H322M lung 57.1% | HOP-62 NSCLC 38.2% | NCI-H460 lung 23.6% | HOP-92 NSCLC 51.9% | 786-0 renal 47.8%

COc1ccc(-c2nc(-c3nc4ccc(F)cc4[nH]3)cc3c2[nH]c2ccccc23)cc1
inactive: NCI-H23 lung 53.3% | NCI-H226 lung 70.6% | NCI-H322M lung 19% | HOP-62 NSCLC 48.7% | NCI-H460 lung 10.5% | HOP-92 NSCLC 31.8% | NCI-H522 lung 44.4% | 786-0 renal 63.2% | COLO 205 colon 44.1%

CC(=O)Nc1ccc(S(=O)(=O)N2C(=O)CCC2C(=O)Nc2ccccc2)cc1 (centres undefined)
active: HOP-92 NSCLC -5.79%
inactive: NCI-H23 lung 38.5% | NCI-H226 lung 46.9% | NCI-H322M lung 38% | HOP-62 NSCLC 30.3% | NCI-H460 lung 15.1% | NCI-H522 lung 27.5% | 786-0 renal 26.2% | COLO 205 colon 12.1%

C=C1C(=O)O[C@H]2[C@H]1CC/C(COC(=O)NCc1cc(OC)cc(OC)c1)=C\CC[C@@]1(C)O[C@@H]21
inactive: NCI-H23 lung 20.8% | NCI-H226 lung 13.2% | NCI-H322M lung 73.4% | HOP-62 NSCLC 44.9% | NCI-H460 lung 34.9%
active: HOP-92 NSCLC -21.6% | NCI-H522 lung -52.7% | 786-0 renal -37.7% | COLO 205 colon -64.9%

O=C(CNC1CCCCC1)Nc1ccc(-c2nc3ccccc3s2)cc1
inactive: NCI-H23 lung 76.2% | NCI-H226 lung 80.3% | NCI-H322M lung 91.7% | HOP-62 NSCLC 85.2% | NCI-H460 lung 91.3% | HOP-92 NSCLC 48.8% | NCI-H522 lung 95.5% | 786-0 renal 70.6% | COLO 205 colon 95.4%

CCCC1OC(c2ccc(C(C)C)cc2)OCC1CC (centres undefined)
inactive: NCI-H23 lung 98.8% | NCI-H226 lung 100% | NCI-H322M lung 98% | HOP-62 NSCLC 74% | NCI-H460 lung 123% | HOP-92 NSCLC 101% | NCI-H522 lung 87.2% | A549/ATCC NSCLC 75.8% | COLO 205 colon 99.6%

O=C(O)c1ccc(-n2c(=O)c3ccccc3c3ccccc3c2=O)cc1
inactive: NCI-H23 lung 102% | NCI-H226 lung 99.8% | NCI-H322M lung 108% | HOP-62 NSCLC 102% | NCI-H460 lung 115% | HOP-92 NSCLC 110% | NCI-H522 lung 94.9% | 786-0 renal 109% | COLO 205 colon 105%

O=c1[nH]c2ccccc2cc1-c1nnc(Cc2ccccc2)o1
inactive: NCI-H23 lung 74.7% | NCI-H226 lung 85.3% | NCI-H322M lung 92.3% | HOP-62 NSCLC 82.6% | NCI-H460 lung 92.2% | HOP-92 NSCLC 76.2% | NCI-H522 lung 71.2% | 786-0 renal 58.3% | COLO 205 colon 64.4%

O=C(NNC(=S)Nc1ccccc1)c1ccccn1
inactive: NCI-H23 lung 73.1% | NCI-H226 lung 43.4% | NCI-H322M lung 23.3% | HOP-62 NSCLC 37.9% | NCI-H460 lung 21.2% | HOP-92 NSCLC 16.7% | NCI-H522 lung 69% | A549/ATCC NSCLC 24.3% | 786-0 renal 22.6% | COLO 205 colon 22.5%

O=C(OCCCCOC(=O)n1cnc2ccccc21)n1cnc2ccccc21
inactive: NCI-H23 lung 99.7% | NCI-H226 lung 97.4% | NCI-H322M lung 105% | HOP-62 NSCLC 98.3% | NCI-H460 lung 103% | HOP-92 NSCLC 88.8% | NCI-H522 lung 91.3% | A549/ATCC NSCLC 92.5% | 786-0 renal 105% | COLO 205 colon 103%

CCO/C=N/NC(=O)c1ccncc1
inactive: NCI-H23 lung 102% | NCI-H226 lung 106% | NCI-H322M lung 107% | HOP-62 NSCLC 103% | NCI-H460 lung 104% | HOP-92 NSCLC 104% | NCI-H522 lung 98% | A549/ATCC NSCLC 106% | 786-0 renal 105% | COLO 205 colon 110%

COc1cc(OC)c(C(=O)/C=C/c2ccc(C(F)(F)F)cc2)c(OC)c1
inactive: NCI-H23 lung 42.3% | NCI-H226 lung 64.7% | NCI-H322M lung 62% | HOP-62 NSCLC 55.1% | NCI-H460 lung 23.1% | HOP-92 NSCLC 96.8% | NCI-H522 lung 28.8% | 786-0 renal 45.4% | COLO 205 colon 86.9%

CC(CCc1ccccc1)NC(=O)c1n[nH]c(=O)c2ccccc12 (centres undefined)
inactive: NCI-H23 lung 116% | NCI-H226 lung 103% | NCI-H322M lung 89.7% | HOP-62 NSCLC 92.1% | NCI-H460 lung 110% | HOP-92 NSCLC 61.2% | NCI-H522 lung 82.4% | A549/ATCC NSCLC 95.8% | 786-0 renal 107% | COLO 205 colon 115%

COc1ccc(/C=C/C(=O)c2cccc(B(O)O)c2)cc1O
inactive: NCI-H23 lung 61.9% | NCI-H226 lung 91.5% | NCI-H322M lung 64% | HOP-62 NSCLC 40.5% | NCI-H460 lung 13.8% | HOP-92 NSCLC 41.4% | NCI-H522 lung 43.9% | 786-0 renal 59.1% | COLO 205 colon 98.3%

CCC(C)NCC(=O)O (centres undefined)
inactive: NCI-H23 lung 108% | NCI-H226 lung 92.6% | NCI-H322M lung 118% | HOP-62 NSCLC 98.2% | NCI-H460 lung 108% | HOP-92 NSCLC 109% | NCI-H522 lung 78.7% | 786-0 renal 103% | COLO 205 colon 107%

CCCn1c(=S)sc2c(Cl)nc(C)nc21
inactive: NCI-H23 lung 110% | NCI-H226 lung 91.6% | NCI-H322M lung 93.6% | HOP-62 NSCLC 104% | NCI-H460 lung 88.5% | HOP-92 NSCLC 99.3% | NCI-H522 lung 33% | 786-0 renal 106% | COLO 205 colon 43.5%

COc1cc(-c2n[nH]nc2-c2ccc3c(c2)OCCO3)cc(OC)c1OC
inactive: NCI-H23 lung 22.8% | NCI-H226 lung 75.7% | NCI-H322M lung 51.4% | HOP-92 NSCLC 24.3% | 786-0 renal 20.9%
active: HOP-62 NSCLC 8.87% | NCI-H460 lung 2.69% | NCI-H522 lung -44.5% | COLO 205 colon -85.7%

Cc1ccc(-c2csc3nc(C)c(CCCl)c(=O)n23)cc1
inactive: NCI-H23 lung 87.5% | NCI-H226 lung 78.6% | NCI-H322M lung 98.5% | HOP-62 NSCLC 87.8% | NCI-H460 lung 99.5% | HOP-92 NSCLC 80.8% | NCI-H522 lung 88.8% | 786-0 renal 104% | COLO 205 colon 119%

COc1ccc(NC(=O)CSc2nc3ccc(Cl)cc3c(=O)n2-c2ccccc2C(F)(F)F)c(OC)c1OC
active: HOP-92 NSCLC -2.83%
inactive: NCI-H23 lung 79.6% | NCI-H226 lung 62% | NCI-H322M lung 86.6% | HOP-62 NSCLC 60.6% | NCI-H460 lung 82.4% | NCI-H522 lung 32.4% | A549/ATCC NSCLC 72% | COLO 205 colon 92.9%

COc1ccc(C(=O)N2CCN(C(=O)c3cc(OC)c(OC)c(OC)c3)CC2)cc1OCCCCOc1cc2c(cc1OC)C(=O)N1CCC[C@H]1C=N2
inactive: NCI-H23 lung 82.2% | NCI-H226 lung 105% | NCI-H322M lung 141% | HOP-62 NSCLC 105% | NCI-H460 lung 121% | HOP-92 NSCLC 70.9% | NCI-H522 lung 102% | 786-0 renal 108% | COLO 205 colon 107%

CN(C)c1ccc(C2CC(c3ccccc3)=NN2/C=C2\SC(=O)NC2=O)cc1 (centres undefined)
inactive: NCI-H23 lung 88.7% | NCI-H226 lung 90.4% | NCI-H322M lung 87.4% | HOP-62 NSCLC 94.5% | NCI-H460 lung 67.2% | HOP-92 NSCLC 91.5% | NCI-H522 lung 90% | 786-0 renal 90.5% | COLO 205 colon 110%

O=c1oc2cc(OS(=O)(=O)c3ccccc3)c(Cl)cc2c2c1CCCCCC2
inactive: NCI-H23 lung 80.1% | NCI-H226 lung 81.7% | NCI-H322M lung 95.4% | HOP-62 NSCLC 118% | NCI-H460 lung 96.1% | HOP-92 NSCLC 65.7% | NCI-H522 lung 73.2% | 786-0 renal 87.7% | COLO 205 colon 94.4%

CC(=O)n1cc([C@H]2CC[C@H](c3cn(C(C)=O)c4ccccc34)c3c2[nH]c2ccccc32)c2ccccc21
inactive: NCI-H23 lung 75.7% | NCI-H226 lung 89.4% | NCI-H322M lung 77.6% | HOP-62 NSCLC 70.7% | NCI-H460 lung 90.4% | HOP-92 NSCLC 85.3% | NCI-H522 lung 65.1% | 786-0 renal 93.5% | COLO 205 colon 94.5%

CC(Br)C(Br)c1cc2c(cc1Br)OCO2 (centres undefined)
inactive: NCI-H23 lung 96.4% | NCI-H226 lung 99.3% | NCI-H322M lung 87.5% | HOP-62 NSCLC 68% | NCI-H460 lung 126% | HOP-92 NSCLC 106% | NCI-H522 lung 87.2% | A549/ATCC NSCLC 72.4% | COLO 205 colon 90.2%

CC(C)[C@H](CO)Nc1nc(Nc2ccc(C(=O)NCCNS(=O)(=O)c3cccc4c(N(C)C)cccc34)c(Cl)c2)c2ncn(C(C)C)c2n1
inactive: NCI-H23 lung 25.3% | NCI-H226 lung 22% | NCI-H322M lung 15.4% | NCI-H460 lung 16.2%
active: HOP-62 NSCLC 1.86% | HOP-92 NSCLC -9.2% | NCI-H522 lung -31.5% | 786-0 renal -1.14% | COLO 205 colon -69.3%

CCC(c1ccc(OC)cc1)C(CC)c1ccc(OCC[N+](C)(C)C)cc1 (centres undefined)
active: HOP-92 NSCLC 9.93% | COLO 205 colon -74.7%
inactive: NCI-H23 lung 48.8% | NCI-H226 lung 49.8% | NCI-H322M lung 89.6% | HOP-62 NSCLC 73.9% | NCI-H460 lung 59% | NCI-H522 lung 35% | 786-0 renal 88%

Cc1ccc(S(=O)(=O)OC2COCOC2C(OS(=O)(=O)c2ccc(C)cc2)C2OCOCC2OS(=O)(=O)c2ccc(C)cc2)cc1 (centres undefined)
inactive: NCI-H23 lung 109% | NCI-H226 lung 95.2% | NCI-H322M lung 96.3% | HOP-62 NSCLC 99.4% | NCI-H460 lung 110% | HOP-92 NSCLC 104% | NCI-H522 lung 98.3% | A549/ATCC NSCLC 93.6% | COLO 205 colon 108%
